The text below walks through data of PubChem BioAssay AID2284195 (EPA ToxCast).

Broadly, the AC50 is the concentration giving half of the maximal activity seen.

Calls of active or inactive are those of the source. How the source made its calls: active means hit-call score of the fitted dose curve at least 0.9, where 1 is the maximum; inactive means score below 0.9.

Retinoic acid receptor alpha (Homo sapiens), sequence (P10276 whole entry, looked up): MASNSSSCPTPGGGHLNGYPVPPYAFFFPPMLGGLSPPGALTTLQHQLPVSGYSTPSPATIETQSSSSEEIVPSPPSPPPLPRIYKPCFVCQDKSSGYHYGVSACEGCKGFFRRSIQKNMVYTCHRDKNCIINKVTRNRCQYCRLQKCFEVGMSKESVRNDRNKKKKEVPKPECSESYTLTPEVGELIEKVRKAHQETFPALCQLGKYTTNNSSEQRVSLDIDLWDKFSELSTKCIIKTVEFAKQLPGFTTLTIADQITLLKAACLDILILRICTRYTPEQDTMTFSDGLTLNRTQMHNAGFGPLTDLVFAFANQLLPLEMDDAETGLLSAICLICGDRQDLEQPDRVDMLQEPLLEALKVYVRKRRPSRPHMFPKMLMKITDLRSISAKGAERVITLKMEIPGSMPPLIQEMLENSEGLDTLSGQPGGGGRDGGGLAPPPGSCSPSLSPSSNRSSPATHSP

The assay deals with Retinoic acid receptor alpha (Homo sapiens) (UniProt P10276). The assay can be described thus: ERF_TW_NR_hRARa: Eurofins (ERF) Nuclear Receptor (NR) Radioligand Binding LeadHunter Assay for human Retinoic Acid Receptor alpha (RARa) Agonism. The method, then:
ERF_TW_NR_hRARa is a biochemical, single-readout assay that uses extracted gene-proteins in a cell-free assay. Measurements were taken 2 hour after chemical dosing in a 96-well plate. See RARalpha Human retinoic acid NHR Binding (Agonist Radioligand) Assay, Panlabs.ERF_TW_NR_hRARa is an assay component calculated from the ERF_TW_NR_hRARa assay. It is designed to measure radioligand binding using a type of binding reporter as detected by scintillation counting with radiometry technology.Data from the assay component ERF_TW_NR_hRARa was analyzed at the assay endpoint, ERF_TW_NR_hRARa, in the positive analysis fitting direction relative to DMSO as the negative control and baseline of activity. Using a type of binding reporter, gain-of-signal activity can be used to understand changes in radioligand binding as they relate to gene RARA. To generalize the intended target to other relatable targets, this assay endpoint is annotated to the nuclear receptor intended target family, where the subfamily is retinoic acid receptor.
Human recombinant RARalpha-LBD expressed in insect cells are used in modified Tris-HCl buffer pH 7.4. A 0.025 ug aliquot is incubated with 3 nM [3H]9-cis-Retinoic acid and 1 ug Anti-GST antibody for 2 hours at 4C. Non-specific binding is estimated in the presence of 1 uM 9-cis-retinoic acid. Receptors are counted to determine [3H]9-cis-Retinoic acid specifically bound. […]
Regarding `O=C(/C=C/c1ccc(O)cc1)CC(=O)/C=C/c1ccc(O)cc1`, the AC50 was 2240 nM (active).
